Assay outcomes from PubChem.
Abs 340nm: compound absorbs light at 340 nm; compound absorbance at 340 nm, fold over control; fold change at 10 µM; 65,000 tested, under 10 active; AID 708;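 active = at 10 µM dose, initial 340 nm absorbance at least 2 fold that of control wells; inactive = change under 2 fold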;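 also: initial absorbance extrapolated from kinetic A340 decline of NADH oxidation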
Autofluor 339: intrinsic fluorescence of library compounds, ex339/em460 – biochemical, MLSMR library, data from DPM-DC assay, artefact control, profiling panel; compound autofluorescence, ex339/em460 nm, NADH buffer; stronger effect = higher value; 1 = no-compound wells, NADH background; fluorescence fold increase at 10 µM; actives 5.5% (n = 65,000);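 active = at 10 µM, mean starting fluorescence two-fold or more over control wells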;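 also: signal is the first read of a kinetic run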
NADH enzymes: inhibitors of enzymes used to reach an NAD/NADH endpoint. coupled PK/LDH NADH assays, four targets. actives 0.02% (n = 65,000). IC50, µM (highest dose often 10 µM), inactives show at the top dose inhibition. AID 774;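 active = single-dose screening hits from any of four coupled enzyme assays that gave an IC50 when retested across doses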;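 also: the DPM-DC format reads NADH fluorescence rather than 340 nm absorbance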
Spn PMK inh: inhibitors of Streptococcus pneumoniae phosphomevalonate kinase; purified PMK, PK/LDH-coupled NADH absorbance 340 nm; inhibition, % at 10 µM; actives 0.49% (n = 65,000); AID 539;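 active = top-ranked compounds by inhibition in the single 10 µM screen, taking a fixed number of the strongest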;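 also: 0% = full reaction with DMSO carrier and 100% = background rate without enzyme reaction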
DPM-DC inhibit: blocks S. pneumoniae diphosphomevalonate decarboxylase. AID 556. purified DPM-DC, PK/LDH coupled NADH fluorescence. actives 0.49% (n = 65,000). calls only at 10 µM;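 active = the 320 compounds with the highest percent inhibition in the single-dose primary screen, excluding strongly autofluorescent ones, cut at about 32% in these data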;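 also: kinetic rate of NADH fluorescence loss reporting ADP formed by the decarboxylase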
MK inhibit: blocks S. pneumoniae mevalonate kinase; actives 0.48% (n = 65,000); purified MK, PK/LDH-coupled NADH absorbance 340 nm; inhibition, % at 10 µM;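 active = ranked among the strongest by inhibition in the single 10 µM screen, a fixed top-ranked set picked for dose follow-up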
Starred values were filed as active, the others as inactive; i = inactive; nt = no result given; + = active, no number. Only some compounds are listed: those with a hit (about 6.8% of all), similar ones and a draw of the others.

SMILES | Abs 340nm | Autofluor 339 | NADH enzymes | Spn PMK inh | DPM-DC inhibit | MK inhibit
CCCn1c(NC(=O)c2ccccc2)nc2ccccc21 | 1.08 | 1.18 | 2.0% | 0.0 | i | 7.0
COC(=O)c1cc(-c2c(C)oc3cc(OC)ccc3c2=O)c(C)o1 | 1.02 | 1.11 | 9.0% | 19.0 | i | 8.0
O=C(Nc1ccc(-c2nc3ccccc3o2)cc1)c1ccc2c(c1)OCO2 | 1.08 | 3.62* | 7.0% | 6.0 | nt | 7.0
COc1ccc2[nH]cc(C(=O)CN3CCC(C)CC3)c2c1 | 1.01 | 1.12 | 3.0% | 0.0 | i | 8.0
Cc1ccc2oc(-c3ccc(NC(=O)c4cccnc4)cc3)nc2c1 | 1.08 | 2.09* | 3.0% | 2.0 | i | 8.0
CC1=CC(C)(C)Nc2cc(C)c(C)cc21 | 1.01 | 2.7* | 7.0% | 8.0 | i | 10.0
Cc1ccc(C2Nc3ccccc3C(=O)N2Cc2ccco2)cc1 (stereo not given) | 1.02 | 3.96* | 7.0% | 6.0 | nt | 8.0
O=C(c1ccco1)N1CCN(Cc2cccc(F)c2)CC1 | 1.01 | 1.14 | 5.0% | 7.0 | i | 8.0
Nc1c(C(=O)NC2CCCCC2)c2nc3ccccc3nc2n1/N=C/c1ccco1 | 1.05 | 3.68* | 11.0% | 13.0 | nt | 9.0
CCc1nc(SCc2cc(Cl)ccc2OC)n[nH]1 | 1 | 1.04 | 2.0% | 12.0 | i | 11.0
S=c1[nH]nc(-c2ccncc2)n1Cc1ccccc1 | 1.04 | 1.14 | 16.0% | 16.0 | i | 18.0
Cc1noc(C)c1CSc1nc2ccccc2s1 | 1.01 | 1.11 | 7.0% | 16.0 | + | 5.0
Cc1ccc(S(=O)(=O)N2CCN(Cc3ccccc3C(F)(F)F)CC2)cc1 | 1.08 | 1.04 | 16.0% | 5.0 | i | 44.0*
COc1ccc2[nH]cc(C(=O)CN3CCCC(C)C3)c2c1 (stereo not given) | 1.08 | 1.15 | 10.0% | 25.0* | i | 4.0
COCCn1cc(C(=O)N2CCN(C)CC2)c2c3ccccc3n(C)c2c1=O | 1.06 | 4.61* | 6.0% | 11.0 | nt | 0.0
Cc1cc(OCC(=O)N2CCOCC2)cc2oc(=O)c3ccccc3c12 | 1.02 | 2.89* | 0.0% | 0.0 | nt | 0.0
CCOC(=O)c1c(NC(=O)c2noc3c2CCCC3)sc(C)c1C | 1.03 | 3.26* | 16.0% | 0.0 | i | 22.0
N#Cc1c(N)n(CCOC(=O)c2cccc(Br)c2)c2nc3ccccc3nc12 | 1 | 2.44* | 3.0% | 0.0 | nt | 1.0
CC(=NCc1ccco1)c1c(C)[nH]n(-c2nc3ccccc3s2)c1=O | 1.06 | 1.2 | 16.0% | 12.0 | + | 0.0
Cc1oc2c(C)c3oc(=O)c4c(c3cc2c1C)CCCC4 | 1.05 | 1.53 | 5.0% | 2.0 | i | 5.0
CC(C)OC(=O)CCC1(C(=O)O)CCC(=O)NC1 (stereo not given) | 0.99 | 1 | 12.0% | 25.0* | i | 11.0
CN(Cc1c(F)cccc1Cl)c1ccc(S(=O)(=O)N2CCOCC2)cn1 | 1 | 2.57* | 8.0% | 10.0 | i | 0.0
O=C(CN1C(=O)CSC1=O)c1ccccc1 | 1 | 1.16 | 5.0% | 14.0 | i | 2.0
Cn1nc(-c2ccc(OCC(=O)NCC3CCCO3)cc2)c2ccccc2c1=O (stereo not given) | 1.08 | 1.19 | 3.0% | 6.0 | i | 3.0
CCOC(=O)c1ccc2ncc(C(=O)OCC)c(NCc3ccco3)c2c1 | 1.08 | 3.78* | 12.0% | 10.0 | nt | 13.0
SMILES | Abs 340nm | Autofluor 339 | NADH enzymes | Spn PMK inh | DPM-DC inhibit | MK inhibit
O=C(Nc1ccc(NC(=O)C2CC2)nc1)c1ccncc1 | 1.03 | 0.99 | 7.0% | 11.0 | i | 10.0
O=C(Nc1c(C(=O)NCc2ccco2)cnn1-c1ccccc1)c1ccc(F)cc1 | 1.05 | 1.07 | 2.0% | 13.0 | i | 3.0
O=C(c1cc(-c2cccnc2)nc2ccc(Br)cc12)N1CCC2(CC1)OCCO2 | 1.08 | 1.06 | 2.0% | 3.0 | i | 2.0
COC(=O)[C@H](CCSC)NC(=O)N1CCN(c2cccc(C(F)(F)F)c2)CC1 | 0.99 | 1.06 | 5.0% | 6.0 | i | 9.0
C=CCSC1=C(C#N)C(c2cccc(OC)c2)CC(=O)N1 (stereo not given) | 1.01 | 1.11 | 7.0% | 6.0 | i | 15.0
N/C(CCN1CCOCC1)=N/O | 1.08 | 1.07 | 36.0% | 36.0 | i | 52.0*
COCCn1c(SCC(=O)c2ccc(F)cc2)nnc1C(C)C | 0.98 | 1.02 | 4.0% | 5.0 | i | 7.0
COCCCn1c(CCC(=O)O)ccc1-c1cccs1 | 1.05 | 3.95* | 9.0% | 5.0 | nt | 12.0
CCCCNC(=O)CC(=O)Nc1ccccc1C(=O)O | 1.01 | 1.09 | 5.0% | 11.0 | i | 3.0
CN1CCCc2cc3c(C(F)(F)F)cc(=O)oc3nc21 | 1.04 | 2.21* | 5.0% | 5.0 | nt | 4.0
CC(C)C(O)P(=O)(OCc1ccccc1)c1ccc(N(C)C)cc1 (stereo not given) | 1.02 | 1.09 | 10.0% | 18.0 | i | 7.0
COc1ccc(-c2cc(C(F)(F)F)nc(NC3CCCC3)n2)cc1OC | 1.09 | 1.56 | 2.0% | 0.0 | i | 6.0
CCOC(=O)c1sc2nc(SCC#N)n(CCCN3CCCC3=O)c(=O)c2c1C | 1.01 | 1.06 | 3.0% | 15.0 | i | 7.0
O=C(Nc1cccc(C(F)(F)F)c1)C1CCCN1S(=O)(=O)c1cccc2cccnc12 (stereo not given) | 0.99 | 1.03 | 3.0% | 8.0 | i | 0.0
COc1ccccc1OCC(=O)Nc1cccc(-c2nc3ccccc3o2)c1 | 0.99 | 1.03 | 12.0% | 3.0 | i | 6.0
COc1ccc2c(c1)c(=O)oc1cc(OCC(=O)NC3CC3)ccc12 | 1.1 | 3.72* | 6.0% | 4.0 | nt | 7.0
CCN(CC)S(=O)(=O)c1cccc2cc(C(=O)O)c(O)cc12 | 1.01 | 2.14* | 12.0% | 12.0 | i | 9.0
Cc1ccc(-c2noc(CCC(=O)N(C)c3ccccc3C)n2)cc1 | 1 | 1.04 | 9.0% | 12.0 | i | 4.0
COc1ccc(-c2cc3nc4c(c(=O)n3[nH]2)CCC4)cc1 | 1.03 | 2.1* | 7.0% | 0.0 | nt | 13.0
CC(C)c1nnc(NC(=O)CC(=O)Nc2ccccc2C(=O)O)s1 | 1.03 | 1.1 | 5.0% | 8.0 | i | 7.0
CCN(CC)C(=O)C1CCN(S(=O)(=O)c2ccc(C3CNC(=O)C3)cc2)CC1 (stereo not given) | 0.98 | 1.11 | 7.0% | 9.0 | i | 11.0
Cn1cccc1Cc1nnc(SCC(=O)Nc2ccc(Cl)cc2)n1-c1ccc(F)cc1 | 1.04 | 1.5 | 5.0% | 7.0 | i | 9.0
